Compounds with a hit are over-represented: about 5.2% of the library has one in this group of screens.
Vif imaging = HIV Vif self-association inhibitors, primary screen, imaging, HEK293T, single point | AID 602346, 2012 | HEK293T cells, Vif self-association by quenched fluorescence, 24 h | inhibition, % at 7.49 µM | hit rate 0.35% among 340,000; in the data active means inhibition above about 50%, passing the limit was not always enough
NadD inh = inhibitors of S. aureus NadD, primary screen, biochemical, colorimetric, uHTS | hit rate 0.78% among 360,000 | Nicotinate-nucleotide adenylyltransferase NadD (Staphylococcus aureus N315) | inhibition, % at 20 µM | purified NadD enzyme, colorimetric absorbance read-out; in the data active means inhibition above about 26%
SMARCA2 act = SMARCA2 (BRM) function activators, primary screen, cell-based, luminescence, high throughput. MG213 cells, MMTV-luciferase reporter, dexamethasone, overnight. activation, % at 9.1 µM. hit rate 1% among 370,000; in the data active means activation above about 7.8%
SKN-1 inh = suppressors of acrylamide-induced Pgst-4::GFP reporter in worms, primary screen, SKN-1 inhibitor project, whole organism, uHTS, GFP/RFP fluorescence ratio, strain VP596; inhibition, % at 21.8 µM; AID 624304, 2012; hit rate 0.49% among 360,000; C. elegans VP596 Pgst-4::GFP/RFP ratio, 24 h;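 active means interference check ratio from 0.5 to 1.5 plus GFP to RFP signal ratio inhibition reaching or exceeding a fixed threshold, cut at about 30% in these data, passing the limit was not always enough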
esBAF inh = Bmi1 luciferase reporter increase in mESCs, primary screen, esBAF inhibitor project, mouse ES cells, Bmi1 luciferase knock-in, single point; 24 h; 100% = twice the neutral-well signal; reporter increase, % at 12.5 µM; AID 602393, 2012; hit rate 2% among 350,000; in the data active means activation above about 40%;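 further: a rise in the Bmi1 reporter signal indicates esBAF inhibition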
GRIN3A LBD mod = binders of NR3A ligand-binding domain, primary screen, biophysical, differential scanning fluorimetry, uHTS; NR3A LBD differential scanning fluorimetry, Tm shift; 0% = protein alone, 100% = glycine-bound protein; hit rate 2.5% among 340,000; Tm shift relative to glycine control, % at 25 µM; AID 1259313, 2017;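 active means melting temperature shift of at least 10% of the positive control shift, at one fixed dose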
SMARCA2 act conf = SMARCA2 (BRM) function activators, confirmation, cell-based, luminescence, triplicate. shares compounds with SMARCA2 act. MG213 cells, MMTV-luciferase with dexamethasone, overnight; MG213 cells expressing E1A, Rb sequestered; DMSO wells 0%, reference activator 100%. activation, % at 9.1 µM. hit rate 30% among 3,500. AID 652260, 2013;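 active means activation above its plate's cutoff, the mean activation of tested wells plus 3 SD, cut at about 7.9% in these data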
VP16 Luc act = GAL4-VP16 luciferase reporter activation, counter-screen for SMARCA2 (BRM) activator project, cell-based, pG5luc, luminescence, high throughput; shares compounds with SMARCA2 act; HEK293 GAL4-VP16 pG5luc reporter; scaled: DMSO wells 0%, SAHA wells 100%; activation, % at 9.1 µM; hit rate 41% among 3,500; AID 686939, 2013;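 active means activation above the solvent-only control well mean plus 3 SD, averaged across control plates, cut at about 5.2% in these data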
Large screens that a line does not name were inactive (follow-up assays come after a bar, where shown).

C[C@H]1CN([C@@H](C)CO)C(=O)c2cc(NC(=O)C3CC3)ccc2O[C@H]1CN(C)S(=O)(=O)c1ccc(F)cc1	none (no result: Vif imaging, NadD inh, SMARCA2 act, SKN-1 inh, GRIN3A LBD mod)
O=C(Nc1ccc(CN2CCCCC2)cc1)c1cccc(F)c1	none
Cn1cc(S(=O)(=O)Cc2ccc(F)cc2)c2ccccc21	SMARCA2 act 8.2 | SMARCA2 act conf inactive | VP16 Luc act inactive
COc1ccc(CNC(=O)C[C@@H]2C=C[C@@H](NC(=O)Nc3ccc4c(c3)OCO4)[C@H](CO)O2)cc1	none (no result: Vif imaging, NadD inh, SMARCA2 act, SKN-1 inh, GRIN3A LBD mod)
O=C(/C=C/c1ccc(Cl)cc1Cl)N1CCc2ccccc21	SMARCA2 act 8.7 (no result: esBAF inh) | SMARCA2 act conf 8.3 | VP16 Luc act 8.6
O=C1C=CC(=O)N1c1ccc2c(c1)Cc1cc(F)ccc1-2	none
Cc1ccc(CNC(=O)C2=NNC(=O)CC2)cc1	SMARCA2 act 12.1 (no result: esBAF inh) | SMARCA2 act conf inactive | VP16 Luc act 7.9
CC1=C(C(=O)Nc2ccccc2)C2(CCCCC2)C(C#N)=C(SCC(N)=O)N1	none
c1ccc2c(c1)COc1c3ncccc3nn1-2	SMARCA2 act 13, esBAF inh 50 (no result: Vif imaging, GRIN3A LBD mod) | SMARCA2 act conf 8.2 | VP16 Luc act 8.4
C[C@@H]1CN([C@H](C)CO)C(=O)c2cc(C3=CCCCC3)cnc2O[C@H]1CN(C)C(=O)c1ccccn1	none (no result: Vif imaging, NadD inh, SMARCA2 act, SKN-1 inh, GRIN3A LBD mod)
COc1cc2c(cc1NC(=O)c1ccccc1F)CCCC2	SMARCA2 act 9.3 (no result: esBAF inh) | SMARCA2 act conf inactive | VP16 Luc act 7.6
O=C(C[C@@H]1CC[C@@H]2[C@H](COC[C@H](O)CN2C(=O)c2ccccc2)O1)NCc1ccc(-c2ccccc2)cc1	none (no result: Vif imaging, NadD inh, SMARCA2 act, SKN-1 inh, GRIN3A LBD mod)
Cn1c(=NC(=O)c2cccc([N+](=O)[O-])c2)sc2ccccc21	SMARCA2 act 8.7 | SMARCA2 act conf inactive | VP16 Luc act 14
Cc1ccc(S(=O)(=O)N2CCOCC2)cc1C(=O)OCC(=O)NC1CC1	SMARCA2 act 9.3 | SMARCA2 act conf inactive | VP16 Luc act inactive
CC(C)c1c(C(=O)N/N=C/c2ccoc2)nnn1-c1nonc1N	none
COc1ccc(NC(=O)Nc2ccc3c(c2)C(=O)N([C@H](C)CO)C[C@H](C)[C@@H](CN(C)Cc2ccc(Oc4ccccc4)cc2)O3)cc1	none (no result: Vif imaging, NadD inh, SMARCA2 act, SKN-1 inh, GRIN3A LBD mod)
COc1ccc(NC(=O)N[C@H]2C=C[C@H](CC(=O)NC3CCC3)O[C@@H]2CO)cc1	none (no result: Vif imaging, NadD inh, SMARCA2 act, SKN-1 inh, GRIN3A LBD mod)
O=C([C@@H]1[C@@H](CO)[C@@H]2Cn3c(ccc(-c4ccccc4)c3=O)[C@H]1N2CCC(F)(F)F)N1CCOCC1	none (no result: Vif imaging, NadD inh, SMARCA2 act, SKN-1 inh, GRIN3A LBD mod)
Cc1ccc(C)c(CSC2=NN3CCCC(=O)N=C3S2)c1	SMARCA2 act 8.5 | SMARCA2 act conf inactive | VP16 Luc act inactive
CC(CCc1ccccc1)NC(=O)C(=O)Nc1ccccc1 (centres undefined)	SMARCA2 act 8.9 (no result: esBAF inh) | SMARCA2 act conf 11 | VP16 Luc act 9.8
CSc1oc(-c2ccco2)nc1S(=O)(=O)c1ccc(C)cc1	SMARCA2 act 9.2 | SMARCA2 act conf inactive | VP16 Luc act inactive
CCC(=O)Nc1ccc2c(c1)ncn2-c1ccc(C)cc1	SMARCA2 act 8.6, esBAF inh 49 | SMARCA2 act conf inactive | VP16 Luc act 8.7
CN(C)c1ccc(/C=C/c2ccncc2)cc1	none
CCC(=O)Nc1c(C#N)c2nc3ccccc3nc2n1-c1ccc(C)cc1	none (no result: esBAF inh)
